Experimental data reported in PubChem BioAssay.
Active and inactive are the calls of the source. Cut-off read from the data, not from the text of the source: active = inhibition above about 31%; inactive = the rest.

experiment: MRP1 drug-resistance reversers in H69AR cells – cell-based, doxorubicin co-treatment, pilot screen (AID 601); details: H69AR cells, CellTiter-Glo, 72 h; compound alone cytotoxicity; at 10 µM

Structure (SMILES)	viability
CC[N+](C)(C)c1cccc(O)c1	95%
NC(Cc1ccc(Oc2ccc(O)cc2)cc1)C(=O)O (centres undefined)	80.8%
COCCN(C(=O)CCC(=O)Nc1ccccn1)C(C(=O)NC1CCCC1)c1ccc(OC)cc1 (centres undefined)	111%
Cc1ncc([N+](=O)[O-])n1CC(O)CCl (centres undefined)	104%
CCCCOc1ccc(CC(=O)NO)cc1	54.2%
Nc1ccc2cn[nH]c2c1	93.1%
CCC(=NC(C)c1ccccc1)c1c(O)n(C)c(=O)n(C)c1=O (centres undefined)	90.7%
C[C@]12C[C@H](O)[C@H]3[C@@H](CCC4=CC(=O)CC[C@@]43C)[C@@H]1CC[C@@H]2C(=O)CO	88.3%
OCCOCCN1CCN(C(c2ccccc2)c2ccc(Cl)cc2)CC1 (centres undefined)	98.3%
Cn1cc(NC(=O)c2cc(NC(=O)c3cc(NC=O)cn3C)cn2C)cc1C(=O)NCCC(=N)N	83.1%
Cn1c(SCC(=O)N2CCOCC2)nnc1-c1cnccn1	109%
CC(=O)C1=C(O)C(=O)N(Cc2cccnc2)C1c1ccccc1 (centres undefined)	105%
Cc1cccc(Nc2ccccc2C(=O)O)c1C	99.4%
CCOC(=O)c1c(NCc2ccc3c(c2)OCO3)c2ccccc2[nH]c1=O	87.3%
C[C@]12CC[C@H]3[C@@H](CCC4=CC(=O)CC[C@@]43C)[C@@H]1CC[C@@H]2C(=O)CO	78.6%
COc1ccc2cc([C@H](C)C(=O)O)ccc2c1	94.8%
CCC(NC(C)C)C(O)c1ccc(O)c2[nH]c(=O)ccc12 (centres undefined)	94.4%
COc1cc2nc(N3CCN(C(=O)C4CCCO4)CC3)nc(N)c2cc1OC (centres undefined)	91.6%
CN1Cc2c(N)cccc2C(c2ccccc2)C1 (centres undefined)	102%
C[C@H]1C[C@H]2[C@@H]3CCC4=CC(=O)C=C[C@]4(C)[C@@]3(Cl)[C@@H](O)C[C@]2(C)[C@@]1(O)C(=O)CO	97.5%

Structure (SMILES)	viability
C[C@]12CC[C@@H]3c4ccc(O[C@@H]5O[C@H](C(=O)O)[C@@H](O)[C@H](O)[C@H]5O)cc4CC[C@H]3[C@@H]1C[C@@H](O)[C@@H]2O	102%
Cc1c(C(=O)O)sc2ncn(C)c(=O)c12	103%
O=c1ccc(S(=O)(=O)N2CCC(Cc3ccccc3)CC2)c[nH]1	95.3%
CCn1cc(C(=O)O)c(=O)c2cnc(N3CCNCC3)nc21	107%
Nc1nnc(-c2cccc(Cl)c2Cl)c(N)n1	97.1%
O=C(O)CCCCCCC1C(=O)NC(=O)N1CCC(O)C1CCCCC1 (centres undefined)	99.3%
COc1ccc(CN(CCN(C)C)c2ccccn2)cc1	93.9%
O=C(NCC1CCCCN1)c1cc(OCC(F)(F)F)ccc1OCC(F)(F)F (centres undefined)	97.9%
c1ccc2nc(-c3nc4ccccc4[nH]3)ccc2c1	66.6%
CCCC(=O)Nc1ncnc2c1ncn2[C@@H]1O[C@@H]2COP(=O)(O)O[C@H]2[C@H]1OC(=O)CCC	104%
COc1cc(OC)c(NC(=O)c2ccco2)cc1Cl	84.7%
O=S(=O)(c1ccc(OCC(O)CN2CCC(Cc3ccccc3)CC2)cc1)N1CCOCC1 (centres undefined)	84.8%
C/C(N)=C(/C#N)C(=O)COC(=O)CCSc1ccccc1	101%
CCCC(=O)O[C@]1(C(=O)COC(C)=O)CC[C@H]2[C@@H]3C[C@H](F)C4=CC(=O)C=C[C@]4(C)[C@@]3(F)[C@@H](O)C[C@@]21C	95.6%
Cn1c(-c2ccccc2)cc(=O)c2ccccc21	96.6%
Cc1cccc(C)c1NC(=O)C1CCCCN1C (centres undefined)	99.7%
CCC(NC(C)C)C(O)c1ccc(O)c(O)c1 (centres undefined)	85%
C=C(c1cccc2ccccc12)P(=O)(O)O	92.9%
COC(=O)CSc1nc(C)c(C(C)=O)cc1C#N	90.1%
C[C@]12CC[C@@H]3c4ccc(O)cc4CC[C@H]3[C@@H]1CC[C@@H]2OC(=O)CCC(=O)O	105%

experiment: yeast transport mutant growth inhibition pilot in 384-well plates, post-Golgi transport modulator project (AID 636); details: absorbance 615 nm, about 18 h, stronger effect = higher value

Structure (SMILES)	inhibition
COCCN(C(=O)CCC(=O)Nc1ccccn1)C(C(=O)NC1CCCC1)c1ccc(OC)cc1 (centres undefined)	2.57% (inactive)
CCC(=NC(C)c1ccccc1)c1c(O)n(C)c(=O)n(C)c1=O (centres undefined)	-2.89% (inactive)
Cn1c(SCC(=O)N2CCOCC2)nnc1-c1cnccn1	-4.34% (inactive)
CC(=O)C1=C(O)C(=O)N(Cc2cccnc2)C1c1ccccc1 (centres undefined)	-6.13% (inactive)
CCOC(=O)c1c(NCc2ccc3c(c2)OCO3)c2ccccc2[nH]c1=O	-8.78% (inactive)
Cc1c(C(=O)O)sc2ncn(C)c(=O)c12	-7.76% (inactive)
O=c1ccc(S(=O)(=O)N2CCC(Cc3ccccc3)CC2)c[nH]1	0.13% (inactive)
c1ccc2nc(-c3nc4ccccc4[nH]3)ccc2c1	0% (inactive)
COc1cc(OC)c(NC(=O)c2ccco2)cc1Cl	-3.95% (inactive)
O=S(=O)(c1ccc(OCC(O)CN2CCC(Cc3ccccc3)CC2)cc1)N1CCOCC1 (centres undefined)	-6.45% (inactive)
C/C(N)=C(/C#N)C(=O)COC(=O)CCSc1ccccc1	-0.13% (inactive)
Cn1c(-c2ccccc2)cc(=O)c2ccccc21	-1.43% (inactive)
C=C(c1cccc2ccccc12)P(=O)(O)O	-6.45% (inactive)
COC(=O)CSc1nc(C)c(C(C)=O)cc1C#N	-0.93% (inactive)
